Most compounds without a hit are left out; they make up all but 6.1% or so of the library.
HepG2 viability: qHTS for Inhibitors of TGF-b: Cytotox Counterscreen | hit rate 0.76% among 410,000 | HepG2 CAGA-GFP viability, ATP luminescence, 18 h | AID 588856, 2011 | Potency, µM (series often up to 46.1 µM), without a hit: at the highest dose activity change, negative = cytotoxicity, hits mostly cytotoxic
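HepG2 CAGA-GFP cells (1000/well, DMEM with 1% FBS) received compound, then TGF-beta at 500 pg/mL final, and were incubated 18 hours at 37 degrees C. Viability was read by CellTiter-Glo luminescence. Media-only wells were set as complete cell-killing and DMSO as no toxicity.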
S2 tox: Viability Counterscreen for Primary qHTS for Inhibitors of ATXN expression; Potency, µM (doses to about 56.7 µM), actives largely listed as cytotoxic; S2 cells (HEK-293 line with an ATXN2-luciferase reporter) viability, CellTiter-Fluor protease fluorescence, 24 h; hit rate 0.49% among 400,000; note: nearly all actives have a fitted effect of over 40% in size
RORgamma inh: qHTS for inhibitors of ROR gamma transcriptional activity. Nuclear receptor ROR-gamma (Mus musculus), P51450. Drosophila S2 Gal4-RORgamma UAS-luciferase reporter, 20 h. Potency, µM (highest dose often 53.6 µM), for the others: top-dose activity change, negative = inhibition, most hits filed as inhibitors. hit rate 5.4% among 310,000. AID 2551, 2010; note: % is set by controls: 0 for no effect and ±100 for the full control effect; nearly all actives have a fitted effect of over 60% in size
Target sequence (P51450 whole entry, looked up, the tested form may be a part): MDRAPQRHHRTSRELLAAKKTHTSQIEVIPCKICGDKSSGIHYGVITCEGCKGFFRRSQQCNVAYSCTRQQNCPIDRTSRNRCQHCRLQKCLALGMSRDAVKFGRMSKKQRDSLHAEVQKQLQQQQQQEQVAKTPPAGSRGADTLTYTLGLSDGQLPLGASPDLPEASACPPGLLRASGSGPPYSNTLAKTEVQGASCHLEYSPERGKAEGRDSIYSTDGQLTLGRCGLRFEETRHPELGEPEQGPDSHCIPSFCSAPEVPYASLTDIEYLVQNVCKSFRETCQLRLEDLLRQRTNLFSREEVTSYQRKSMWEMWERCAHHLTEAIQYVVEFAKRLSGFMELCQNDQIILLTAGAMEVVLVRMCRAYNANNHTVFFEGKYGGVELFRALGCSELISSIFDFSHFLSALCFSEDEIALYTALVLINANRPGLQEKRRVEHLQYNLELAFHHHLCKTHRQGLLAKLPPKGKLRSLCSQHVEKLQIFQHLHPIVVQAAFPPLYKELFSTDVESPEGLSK
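Stably transfected Drosophila Schneider cells are the test system, with ROR gamma fused to Gal4 and luciferase under UAS control; luminescence is read after 20 hr of 700 uM copper sulfate induction at ambient temperature.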
Gal4-VP16 FLuc: VP16 counterscreen qHTS for inhibitors of ROR gamma transcriptional activity; Drosophila S2 Gal4-VP16 UAS-luciferase, luminescence, 20 h; Potency, µM (series often up to 53.6 µM), inactives show top-dose activity, negative = inhibition, hits mostly inhibitors; hit rate 3.5% among 310,000; AID 2546, 2010;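 note: Gal4-VP16 expression switched on by copper sulfate through the metallothionein promoter; % is set by controls: 0 for no effect and ±100 for the full control effect; nearly all actives have a fitted effect of over 50% in size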
ATXN2 expr inh: Primary qHTS for Inhibitors of ATXN expression; HEK-293 ATXN2-luciferase reporter, luminescence, 24 h; Potency, µM (top dose mostly 57 µM), without a hit: at the highest dose activity change, negative = inhibition, hits mostly inhibitors; hit rate 0.72% among 360,000; note: % is set by controls: 0 for no effect and ±100 for the full control effect; nearly all actives have a fitted effect of over 55% in size
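ATXN2-luciferase reporter cells (luciferase flanked by upstream and downstream ATXN2 gene portions) were treated 24 h at 37 °C with compounds at up to 57 uM. SteadyGlo luminescence gave expression; GF-AFC fluorescence gave viability.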
TGFb SMAD3 inh: qHTS for Inhibitors of TGF-b; AID 588855, 2011; Potency, µM (series often up to 46.1 µM), inactives show at the highest dose activity, negative = inhibition, usual class: inhibitors; HepG2 CAGA-GFP TGF-b/SMAD3 reporter, GFP fluorescence, 18 h; TGF-beta stimulated, 500 pg/mL final; hit rate 1.2% among 410,000; note: % is set by controls: 0 for no effect and ±100 for the full control effect; nearly all actives have a fitted effect of over 65% in size
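Inhibition of TGF-beta-driven CAGA-GFP reporter expression in HEPG2 cells is measured by cellular GFP fluorescence after 18 h stimulation with 500 pg/mL recombinant TGF-beta in 1% FBS medium at 37 degrees C.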
* marks the source's active call; other numbers are inactive results; i = inactive; ? = inconclusive; . = no result shown; [ ] = dose if it differs, or a comment. Calls come from the whole dose curve; as a rule, active = well fitted curve in the direction sought with a large enough effect; inconclusive = small, poorly fitted or top-dose-only effect, or another doubt; inactive = no such curve, though single readings can be large; an effect the other way counts as inactive or inconclusive. Potency is the fitted concentration of half-maximal effect.

SMILES | HepG2 viability | S2 tox | RORgamma inh | Gal4-VP16 FLuc | ATXN2 expr inh | TGFb SMAD3 inh
C[C@@H]1CC=C[C@H]2[C@H]1C(=O)N(Cc1ccccc1)[C@H]2c1ccoc1 | -24.2% | i | 19.7% | 0.9% | -8.1% | ?
O=C(NCc1ccccn1)c1cnn(-c2nccc(-c3cc4ccccc4o3)n2)c1C1CC1 | . | i | . | . | . | .
CC(=C/c1ccccc1)/C=N/n1c(C)n[nH]c1=S | -5.6% | i | 8.91µM* | 6.31µM* | . | -6.1%
CC12CCC(=O)C=C1CCC1C2C(=O)CC2(C)C1CCC2(O)C(=O)CO (centres undefined) | 5.2% | i | 5.1% | 4.6% | -6.2% | 30.0%
COc1ccc(NC(=O)c2cc(S(=O)(=O)NCCC3=CCCCC3)ccc2F)cc1 | -37.5% | ? | . | . | ? | ?
O=C(CC1Oc2ccccc2NC1=O)NCc1ccccc1 (centres undefined) | 0.6% | i | -9.9% | -16.1% | 3.8% | -4.2%
CCOC(=O)/C(=N\Nc1ccc(Cl)cc1)c1csc(Nc2ccccc2)n1 | 11.2µM* | ? | -2.7% | -10.6% | 1.7% | ?
CCN(CC)CCCNC(=O)c1ccc2c(c1)N(Cc1c(F)cccc1Cl)C(=O)c1ccccc1S2 | 11.2µM* | i | . | . | 20µM* | 10µM*
Cn1nnnc1Sc1ncnc2scc(-c3cccc(S(C)(=O)=O)c3)c12 | -115.1% | ? | . | . | 8.91µM* | ?
CCOC(=O)c1oc2ccccc2c1CN1CCN(C)CC1 | 2.2% | i | -2.0% | -1.5% | -6.1% | 5.6%
CCC(=O)N1c2nc(C(C)C)nn2C2(CCCCC2)[C@@H]2CCCC[C@@H]21 | 2.2% | . | . | . | . | -1.0%
O=S(=O)(Nc1ccc(-n2cccc2)cc1)c1ccc(F)cc1 | -33.3% | i | -9.1% | 0.0% | -14.5% | ?
CCOC(=O)c1cc2c(C)n(-c3ccc(OCC)cc3)c(C)c2ccc1=O | -37.4% | i | ? | -10.1% | -4.6% | ?
CCN(CC)S(=O)(=O)c1cc(C(=O)Nc2ccccc2[N+](=O)[O-])ccc1Cl | -33.0% | i | 2.1% | ? | 1.5% | 15.8µM*
Cc1cnn(C(=S)NCc2ccc(Cl)cc2)c1 | -21.3% | i | 6.31µM* | 7.08µM* | 0.0% | -19.9%
Cc1sc2ncnc(NCC3(N4CCOCC4)CCCCC3)c2c1C | -2.2% | i | 57.9% | -11.3% | -11.2% | ?
Cc1ccc(NC(=O)CC(C)S(=O)(=O)c2ccc3c(c2)NC(=O)CO3)cc1Cl (centres undefined) | -21.4% | ? | . | . | -8.8% | -21.7%
COc1c(CC=C(C)C)cc(C2CC(=O)c3c(O)cc(O)cc3O2)cc1CC=C(C)C (centres undefined) | 15.8µM* | . | -37.4% | ? | ? | 14.1µM*
CCCCN(CC)Cc1ccc(CNC(=O)Nc2ccc(F)cc2)o1 | -30.3% | i | -5.4% | -0.8% | -13.5% | ?
Cc1ccc(C2=NCN(c3ccc(C(=O)O)cc3)C(=S)N2)cc1 | . | . | 1.4% | -1.2% | . | .
CSC(=Nc1ccccc1)C(C#N)c1nc2ccccc2[nH]1 (centres undefined) | 4.5% | i | 5.62µM* | -14.1% | 2.6% | 12.8%
Cc1cc(F)ccc1NC(=S)NC1CCCC1 | -11.7% | i | 6.31µM* | 10µM* | 7.1% | -6.0%
COC(=O)c1c(C)[nH]c(C(=O)CSc2ncnc3sc(-c4ccccc4)cc23)c1C | 3.98µM* | i | 2.6% | -9.6% | -18.1% | -12.8%
O=C1CSC(=S)N1/N=C/c1cc(Br)ccc1O | . | . | 11.2µM* | ? | . | .
CC(=O)Nc1ccn(C2OC(C(COC(C)=O)NC(=O)C(CCCCNC(=O)OCc3ccccc3)NC(=O)OC(C)(C)C)C(OC(C)=O)C2OC(C)=O)c(=O)n1 (centres undefined) | -3.6% | . | -22.8% | -6.7% | . | -21.1%
SMILES | HepG2 viability | S2 tox | RORgamma inh | Gal4-VP16 FLuc | ATXN2 expr inh | TGFb SMAD3 inh
N#Cc1nc(NCC(F)F)nc(Nc2cc(F)cc(F)c2)n1 | -78.7% | ? | . | . | 11.2µM* | 15.8µM*
Cc1ccc(C(=O)N/N=C2\SCC(=O)N2c2cc(C)ccc2C)cc1 | -27.4% | i | ? | 12.6µM* | 3.9% | -16.9%
C=CCC[C@@H](Cc1ccc(F)cc1)C(=O)OC[C@@H](Cc1c[nH]c2ccccc12)NC(=O)[C@H](CC=C)CC(=O)NCCO | -83.0% | 28.2µM* | . | . | ? | ?
O=c1[nH]c(-c2ccccn2)nc(C(F)(F)F)c1Br | -7.8% | ? | 2.24µM* | 5.01µM* | -25.7% | -5.3%
COc1cc(=O)n2c(c1C(=O)N(C)Cc1cscn1)CCN(Cc1ccc3c(c1)OCCO3)CC2 | . | i | . | . | . | .
Cc1nn(C)c(C)c1CN(C)S(=O)(=O)c1ccc(F)cc1 | -14.8% | i | ? | ? | -12.6% | -9.9%
CNc1ccccc1C(C)(C)c1cc(-c2cccc(Br)c2)no1 | -21.7% | i | ? | 15.8µM* | -31.7% | -25.1%
Oc1c(CN2CCCCC2)cc(COCc2ccccc2)c2cccnc12 | -93.1% | ? | 0.316µM* | 0.0089µM* | 3.16µM* | ?
Cc1ccc(-n2cc[nH]c2=S)c(C)c1 | 28.4% | i | 10µM* | ? | 1.5%[11.3 µM] | 100.6%
O=C(NC(=S)NCc1cccnc1)c1cc(Br)ccc1Cl | -14.6% | i | 22.4µM* | ? | -15.1% | -13.3%
Cn1nnnc1Sc1ncnc2scc(-c3ccc4c(c3)OCO4)c12 | 2.6% | ? | . | . | ? | ?
COc1ccc(Br)cc1CNC(=O)c1ccc2c(c1)nc1n2CCCCC1 | -15.2% | . | . | . | . | 38.0%
C=CCn1c(N2CCCC2)nc2c1c(=O)[nH]c(=O)n2C | 10.2% | i | 8.8% | -1.0% | 2.9% | 2.8%
Cc1ncc(CO)c(/C=N/NC(=O)c2ccccc2Br)c1O | -6.6% | . | 10µM* | 17.8µM* | -11.1%[11.3 µM] | -4.7%
Cc1cccc(NC(=O)c2c(NC(=O)c3ccco3)sc3c2CCC(C(C)(C)C)C3)c1 (centres undefined) | -18.6% | i | . | . | 9.0% | 2.1%
Cc1cc(C)n(-c2nc3cc(Cl)c(Cl)cc3nc2Nc2ccc(F)cc2C)n1 | -11.5% | i | . | . | 1.9% | ?
CCCN1C2CCCC1CC(NC(=S)Nc1cc(C)cc(C)c1)C2 (centres undefined) | -44.7% | i | -25.9% | 14.5% | -10.9% | -6.7%
O=C(c1ccc(S(=O)(=O)c2cccc(Cl)c2)c([N+](=O)[O-])c1)N1CCN(Cc2ccccc2)CC1 | 2.9% | ? | ? | 25.1µM* | ? | ?
N#Cc1ccccc1NC(=O)CSc1nnc(-c2ccccc2O)n1-c1ccccc1 | -1.9% | i | 12.6µM* | ? | -5.1% | -10.9%
CC1CCCCN1S(=O)(=O)c1ccc2[nH]c(=O)cc(C(=O)NCCc3ccc(Cl)cc3)c2c1 (centres undefined) | 7.0% | . | . | . | . | ?
O=C(CSCc1ccccc1)N/N=C/c1cc2c(cc1Br)OCO2 | -46.6% | i | ? | 11.2µM* | -8.2% | ?
CCOC(=O)C(C)Sc1nc(-c2ccccn2)ncc1OC (centres undefined) | -16.6% | i | 7.08µM* | ? | -36.3% | ?

Compound activity deposited in PubChem BioAssay by National Center for Advancing Translational Sciences (NCATS).
